Screens from PubChem BioAssay.
Hits are enriched below; roughly 5% of the tested compounds scored in any of these assays.
SENP7 block: SENP7 protease inhibition; inhibition, % at 5 µM; recombinant SENP7, Z-RLRGG-aminoluciferin luminescence, 40 min; Q9BQF6; AID 434973; 330,000 compounds, 1.5% hits;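 active means inhibition above about 50% at the single test dose, limit read from the data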
Target sequence (Q9BQF6 706-1050 limits assumed): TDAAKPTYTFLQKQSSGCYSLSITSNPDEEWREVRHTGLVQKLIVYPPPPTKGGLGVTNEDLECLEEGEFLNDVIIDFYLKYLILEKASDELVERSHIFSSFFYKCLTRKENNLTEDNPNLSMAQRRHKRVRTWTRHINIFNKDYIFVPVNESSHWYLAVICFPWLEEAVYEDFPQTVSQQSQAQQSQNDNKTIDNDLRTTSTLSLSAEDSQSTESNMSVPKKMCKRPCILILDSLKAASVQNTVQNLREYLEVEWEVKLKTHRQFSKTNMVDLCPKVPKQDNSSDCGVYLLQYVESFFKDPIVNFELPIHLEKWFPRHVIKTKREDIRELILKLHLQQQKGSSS
EBI2 antag: antagonists of human EBI2 receptor. P32249. 360,000 compounds, 0.81% hits. EBI2 beta-arrestin recruitment, luminescence, 7a,25-OHC stimulated. inhibition, % at 5 µM; in the data active means inhibition above about 38%;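 further: enzyme fragment complementation signal reports receptor beta-arrestin coupling in cells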
SENP8 block-1: inhibitors of human SENP8 protease | inhibition, % at 10 µM | purified SENP8, Z-RLRGG-aminoluciferin cleavage, luminescence | Q96LD8 | 330,000 compounds, 1.2% hits; in the data active means inhibition above about 50%
Target sequence (Q96LD8 whole entry, looked up): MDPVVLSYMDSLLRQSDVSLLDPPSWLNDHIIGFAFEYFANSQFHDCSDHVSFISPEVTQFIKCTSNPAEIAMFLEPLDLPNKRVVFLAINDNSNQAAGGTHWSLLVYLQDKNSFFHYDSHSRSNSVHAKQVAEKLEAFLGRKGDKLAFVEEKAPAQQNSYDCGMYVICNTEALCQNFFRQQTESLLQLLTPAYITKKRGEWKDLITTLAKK
AHR act: human AHR activation | AHR-responsive luciferase reporter cells, luminescence | activation, % at 5 µM | 320,000 compounds, 2.5% hits | AID 2796; in the data active means activation above about 47%
SENP6 inh: SENP6 protease inhibition. Q9GZR1. inhibition, % at 10 µM. 330,000 compounds, 1.8% hits. AID 2599. Recombinant SENP6 catalytic domain, aminoluciferin luminescence;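 active means inhibition above about 50% at the single tested dose, limit read from the data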
SENP8 block-2: blocks human SENP8 cleavage of Nedd8 substrate | AID 602440 | recombinant SENP8, Nedd8 substrate fluorescence | inhibition, % at 20 µM | Q96LD8 | 360,000 compounds, 0.64% hits; in the data active means inhibition mostly above about 40%, no sharp cut-off; inactive means mostly below about 27%
EBI2 conf: confirmation of human EBI2 receptor antagonists. shares compounds with EBI2 antag. EBI2 beta-arrestin luminescence, 7a,25-OHC antagonism. inhibition, % at 5 µM. 2,400 compounds, 29% hits. AID 651997;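 active means inhibition of at least 50%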
EBI2 agonist: counter-screen for EBI2 antagonists: EBI2 agonist activity | shares compounds with EBI2 antag | EBI2-expressing cells, agonist mode, luminescence, 60 min; 0% vehicle, 100% 7α,25-dihydroxycholesterol control | activation, % at 5 µM | AID 652000 | 2,400 tested, under 10 active;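 active means activation of at least 50%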
bGal counter: counter-screen for EBI2 antagonists: E. coli beta-galactosidase inhibition; shares compounds with EBI2 antag; purified beta-galactosidase, luminescent Galacton Star, 15 min; inhibition, % at 5 µM; 2,400 compounds, 1% hits; AID 652176;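 active means replicate-average signal at least 3 plate SD below neutral wells, shown as high inhibition, flagging enzyme-inhibiting false positives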;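 further: higher means stronger loss of beta-gal luminescence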
Of the large screens only hits and unclear results are named; the others gave an inactive call (follow-up assays come after a bar, where shown).

C=CCc1ccccc1Oc1cc(OC)nc(N)n1	none (no result: AHR act)
Cc1ccc(CNC(=O)c2ccc(COc3ccccc3)cc2)cc1	EBI2 antag 52 | EBI2 conf 56 | EBI2 agonist inactive | bGal counter inactive
CS(=O)(=O)N1CCN(C(=O)c2ccc(-c3ccccc3)cc2)CC1	EBI2 antag 70 | EBI2 conf inactive | EBI2 agonist inactive | bGal counter inactive
COc1ccc(C(=O)/C=C2/C(=O)Nc3ccccc32)cc1OC	EBI2 antag 48 | EBI2 conf inactive | EBI2 agonist inactive | bGal counter inactive
O=[N+]([O-])c1ccc(NN=Cc2cccc3ccccc23)nc1	none (no result: SENP7 block, SENP8 block-1, AHR act, SENP6 inh)
O=C(COc1ccccc1)Nc1ccccc1N1CCCCC1	EBI2 antag 45 | EBI2 conf inactive | EBI2 agonist inactive | bGal counter inactive
Cc1ccc(C)c(N2CCN(C(=O)c3ccc(N4CCCC4=O)cc3)CC2)c1	EBI2 antag 48 | EBI2 conf inactive | EBI2 agonist inactive | bGal counter inactive
CCc1ccc2oc(C(=O)N3CCN(C)CC3)cc(=O)c2c1	EBI2 antag 45.3 | EBI2 conf inactive | EBI2 agonist inactive | bGal counter inactive
CN1OC[C@@H]2CN(Cc3ccc4c(c3)OCO4)[C@H](c3ccc(N4CCCCC4)cc3)C[C@@H]21	none (no result: SENP7 block, SENP8 block-1, AHR act, SENP6 inh)
COc1cccc(C2=CC(=O)C[C@H](c3ccc(Cl)cc3)C2)c1OC	EBI2 antag 62 | EBI2 conf inactive | EBI2 agonist inactive | bGal counter inactive
CCOc1ccc(NC(=O)CN(C)C(=O)c2ccccc2OCc2c(C)noc2C)cc1OCC	none
C/C=C/Cn1cccc(C(=O)Nc2ccc(OC)cc2)c1=O	none
Cc1ccc(OCC(=O)N2CCN(C(=O)c3ccc([N+](=O)[O-])cc3)CC2)cc1	EBI2 antag 83.1 | EBI2 conf 58.4 | EBI2 agonist inactive | bGal counter inactive
CCC(=O)N1CCC1(C)C(=O)Nc1cccc(OC)c1OC (stereo unspecified)	none (no result: SENP7 block, SENP8 block-1, AHR act, SENP6 inh)
O=C(NNC(=O)c1csc(N2CCOCC2)n1)c1ccc(=O)[nH]c1	none
O=C(c1ccc(-c2ccccc2)cc1)N1CCN(C(=O)c2ccco2)CC1	EBI2 antag 72 | EBI2 conf inactive | EBI2 agonist inactive | bGal counter inactive
CCOC(=O)c1sc(-c2ccccc2)nc1C	none
O=C(CCc1ccccc1)N1CCN(C(=O)CCc2ccccc2)CC1	EBI2 antag 55 (no result: SENP7 block, SENP8 block-1, AHR act, SENP6 inh) | EBI2 conf inactive | EBI2 agonist inactive | bGal counter inactive
CCN(CC)CCn1c2ccccc2c2nc3ccc([N+](=O)[O-])cc3cc21	none
CC(C)c1ccc(NC(=S)N2CCN(S(=O)(=O)c3ccccc3)CC2)cc1	none
COc1ccccc1CNC(=O)C1CCC(CNS(=O)(=O)c2cccs2)CC1 (stereo unspecified)	none
NC(N)=N/N=C/c1ccccc1	none
CCCC1NC(=O)c2cc3ccccc3cc2-n2c1nc1ccc(C)cc1c2=O (stereo unspecified)	EBI2 antag 57 (no result: SENP7 block, SENP8 block-1, AHR act, SENP6 inh) | EBI2 conf inactive | EBI2 agonist inactive | bGal counter inactive
COc1cc(/C=N/OCC(=O)NC23CC4CC(CC(C4)C2)C3)ccc1OCc1ccccc1	EBI2 antag 45 | EBI2 conf inactive | EBI2 agonist inactive | bGal counter inactive
O=C(N/N=C/c1cccc2cccnc12)c1ccccc1O	EBI2 antag 70.9 | EBI2 conf 81.3 | EBI2 agonist inactive | bGal counter inactive
CCOC(=O)/C(=N\Nc1ccccc1Cl)N(C)C1CCCCC1	none
Cc1ccc(C(=O)Oc2oc(-c3ccco3)nc2C=Nc2ccc(Cl)cc2)cc1	none
Cc1ccc2cccc(OCC(=O)NCCC3=CCCCC3)c2n1	EBI2 antag 48 | EBI2 conf inactive | EBI2 agonist inactive | bGal counter inactive
COc1ccc([C@H]2CC(=O)C=C(c3cc(Cl)cc(Cl)c3)C2)cc1	EBI2 antag 46.2 | EBI2 conf inactive | EBI2 agonist inactive | bGal counter inactive
Cc1csc2ncc(C(=O)NCc3ccccc3Cl)c(=O)n12	none
O=C(COc1coc(CN2CCN(c3ccccc3F)CC2)cc1=O)NCC1CCCO1 (stereo unspecified)	none
Cc1ccc(N2CC(C(=O)Nc3ccc(S(=O)(=O)N4CCCC4)cc3)CC2=O)cc1 (stereo unspecified)	EBI2 antag 55 | EBI2 conf inactive | EBI2 agonist inactive | bGal counter inactive
CCOC(=O)N(C)c1c(CC)nc2c(OCc3ccc(Cl)cc3Cl)cccn12	EBI2 antag 45 (no result: SENP7 block, SENP8 block-1, AHR act, SENP6 inh) | EBI2 conf 77 | EBI2 agonist inactive | bGal counter inactive
Cc1ccc(C)c(N2CCN(C(=O)c3cc4sccc4n3C)CC2)c1	EBI2 antag 74 | EBI2 conf inactive | EBI2 agonist inactive | bGal counter inactive
CC(=O)c1nn(-c2ccc(Br)cc2)cc1C(=O)c1ccccc1	EBI2 antag 52 | EBI2 conf inactive | EBI2 agonist inactive | bGal counter inactive
Cc1ccc2cc3cc(C(=O)N4CCN(Cc5ccccc5)CC4)sc3nc2c1	EBI2 antag 80 | EBI2 conf 53 | EBI2 agonist inactive | bGal counter inactive
CCOC(=O)c1cc(CC)sc1NC(=O)CN1C(=O)C(=O)N(CC(C)C)C1=O	none
Clc1ccc(Cl)c(-c2nn3c(COc4ccccc4)nnc3s2)c1	EBI2 antag 53 | EBI2 conf inactive | EBI2 agonist inactive | bGal counter inactive
C/C(=N\NC(=O)c1ccccc1)c1ccc2c(c1)OCO2	none
COc1nnc(-c2ccc(N3CCOCC3)c(NC(=O)C3CCCCC3)c2)c2ccccc12	none
CCCc1nnc(NC(=O)CCC(=O)N2CCN(S(=O)(=O)c3ccc(C)cc3)CC2)s1	none
CSc1ccccc1CNC(=O)C1(C)CCCN1CC(C)C (stereo unspecified)	none (no result: SENP7 block, SENP8 block-1, AHR act, SENP6 inh)
COc1ccc(/C=C(\C#N)C(=O)Nc2cc(S(=O)(=O)N3CCOCC3)ccc2N2CCCC2)cc1	EBI2 antag 80 | EBI2 conf 84 | EBI2 agonist inactive | bGal counter inactive
COc1cc(/C=N/N=C(/N)c2nonc2N)cc(Br)c1OCc1ccccc1C	none
